# Sampled rows, rich in hits. Any-hit rate of the full collection: about 4.5%.
# DAX1 inh-1 – DAX1 (NR0B1) inhibitors on StAR promoter, primary screen, cell-based, luminescence, SF-1 (NR5A1), full-length DAX-1; HEK293T StAR-luciferase reporter, SF-1/DAX-1 repression relief; 1.1% of 370,000 active; inhibition, % at 6.8 µM;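 active means inhibition above the mean over all tested compounds plus 3 SD, cut at about 3.6% in these data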;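 further: 0% = DAX-1 cells with DMSO and 100% = cells lacking DAX-1 with DMSO; higher inhibition means more luminescence from relief of DAX-1 repression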
# DAX1 inh-2 – DAX1 (NR0B1) inhibitors, primary screen, cell-based, HEK293, Gal4-DAX1, luciferase luminescence; Nuclear receptor subfamily 0 group B member 1 (Homo sapiens), P51843; HEK293 Gal4-DAX1 luciferase reporter; inhibition, % at 6.75 µM; 0.99% of 340,000 active;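 active means inhibition above the mean over all tested compounds plus 3 SD, cut at about 4.2% in these data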;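 further: 0% = DAX1-transfected cells with DMSO and 100% = empty-vector control cells with DMSO; inhibition shows as a rise in luminescence from relieved DAX1 repression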
# hgDAF-12 ag – H. glycines DAF-12 receptor agonists, primary screen, cell-based, luminescence, HEK293, GAL4 fusion, UAS-luciferase. 1.8% of 370,000 active. HEK293 GAL4-hgDAF12 UAS-luciferase reporter, agonist luminescence; normalized to butyrate control. activation, % at 6.8 µM. Nuclear hormone receptor DAF-12 (Heterodera glycines), GAL4 fusion;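 active means activation above a cutoff set at the mean of all screened compounds plus 3 SD, cut at about 10% in these data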;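 further: 0% = DMSO wells and 100% = sodium butyrate wells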
# FXN GAA850 act – FXN promoter activators, primary screen, cell-based, luciferase luminescence, HEK293 lucGAA850. AID 540364, 2011. HEK293 lucGAA850 FXN promoter luciferase reporter, 24 h; percent of 10 µM SAHA response. 0.56% of 360,000 active. activation, % at 6 µM;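 active means activation above the average of all compounds screened plus 3 SD, cutoff fixed separately per campaign, cut at about 7.5% in these data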;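 further: 0% = DMSO wells and 100% = 10 µM SAHA wells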
# hcDAF12 agonist – H. contortus DAF-12 nuclear receptor activators, primary screen, cell-based, luminescence, HEK293, lit1-tk-luc reporter; HEK293 hcDAF-12 lit1-tk-luc reporter; 0% DMSO, 100% Δ7-dafachronic acid; activation, % at 6.8 µM; 1.4% of 370,000 active;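 active means activation above the mean of all tested compounds plus 3 SD, cut at about 5.5% in these data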;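 further: 100% = response to 3 µM Δ7-dafachronic acid high control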
# ssDAF-12 act – S. stercoralis DAF-12 nuclear receptor activators, primary screen, cell-based, luminescence, HEK293, GRIP1 co-expression, lit1-tk-luc; activation, % at 6.8 µM; 1% of 370,000 active; HEK293 ssDAF-12/GRIP1 lit1-tk-luc reporter; % of 3 µM dafachronic acid response;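 active means activation above the mean over all tested compounds plus 3 SD, cut at about 0.9% in these data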;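 further: 0% = DMSO-only wells and 100% = 3 µM delta7-dafachronic acid wells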
# DAX1 conf – DAX1 (NR0B1) inhibitors relieving SF-1 repression, confirmation, cell-based, luminescence, HEK293T, full-length DAX-1, SF-1 activated StAR promoter; inhibition, % at 6.8 µM; shares compounds with DAX1 inh-1; 87% of 2,400 active; AID 652134, 2013; HEK293T StAR-promoter luciferase reporter, SF-1/DAX-1 repression;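 active means inhibition above the average of every tested compound plus 3 SD, cut at about 3.8% in these data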;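 further: 0% = DAX-1 cells with DMSO and 100% = no DAX-1 control cells with DMSO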
# Target sequence (P51843 whole entry, looked up): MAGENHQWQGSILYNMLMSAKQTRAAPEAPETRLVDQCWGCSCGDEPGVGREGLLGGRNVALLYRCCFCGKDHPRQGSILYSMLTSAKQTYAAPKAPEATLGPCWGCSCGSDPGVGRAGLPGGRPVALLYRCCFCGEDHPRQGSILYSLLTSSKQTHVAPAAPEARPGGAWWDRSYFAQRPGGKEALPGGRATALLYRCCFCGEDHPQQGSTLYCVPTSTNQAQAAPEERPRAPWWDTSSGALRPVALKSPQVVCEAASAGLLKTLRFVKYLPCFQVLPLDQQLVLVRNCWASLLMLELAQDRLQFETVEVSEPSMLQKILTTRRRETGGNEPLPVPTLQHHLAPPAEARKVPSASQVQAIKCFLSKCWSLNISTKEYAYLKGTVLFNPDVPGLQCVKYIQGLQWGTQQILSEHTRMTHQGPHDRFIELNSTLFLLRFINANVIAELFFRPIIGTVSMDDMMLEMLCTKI
# SF1 AF2mut Luc – StAR reporter signal changes without DAX1, counter-screen for DAX1 inhibitor project, cell-based, luminescence, AF-2 mutant SF-1, transactivation. shares compounds with DAX1 inh-1. 78% of 2,400 active. inhibition, % at 6.8 µM. HEK293 StAR-luciferase, SF-1 AF2 mutant. AID 652136, 2013;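 active means inhibition above the mean of all tested compounds plus 3 SD, cut at about 3% in these data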;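 further: 0% = DAX-1 transfected cells with DMSO and 100% = cells without DAX-1 with DMSO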
# * marks the source's active call; other numbers are inactive results; / = no result shown.
SMILES,DAX1 inh-1,DAX1 inh-2,hgDAF-12 ag,FXN GAA850 act,hcDAF12 agonist,ssDAF-12 act,DAX1 conf,SF1 AF2mut Luc
NC(=O)C1CCCN(C(=O)c2ccc(-c3cccc(Cl)c3Cl)o2)C1 (stereo unspecified),5.6*,0,10,3,3,0,9.2*,4.8*
O=C(CSc1nnc(-c2ccncc2)o1)Nc1ccccc1Cl,1,0,5,1,0,-1,/,/
O=c1cc(-c2ccc(O)c(O)c2)oc2ccc3ccccc3c12,8.4*,-4,10*,-1,3,0,1,-5
COc1cc(OC)c2c3c(c(C4CCCCC4)nc2c1)CCC3,0,0,2,1,-1,-2,/,/
O=C(NCCC1=CCCCC1)c1ccc(F)cc1,6.4*,-1,11*,-4,5,0,18*,6.3*
CC(=O)N(C)c1ccc(C=C2C=Cc3ccccc32)cc1,4.9*,0,6,-4,6.2*,0,3,-2
COc1cc2c(c(OC)c1OC)-c1ccc(OC)c(=O)cc1[C@@H](NC(C)=O)CC2,6.5*,1,-6,-4,1,-1,23*,-4
O=C(COc1ccc(-c2ccccc2)cc1)NNC(=O)Nc1ccccc1,0,0,7,1,0,-1,/,/
CCCN(CCC)Cc1c(C(=O)N/N=C/c2ccc(C)o2)nnn1-c1nonc1N,1,0,2,-2,0,-1,/,/
N/C(=N\OC(=O)c1ccoc1)c1ccc(Br)cc1,9.5*,2,8,3,3,0,11*,6.9*
Cc1cc(OC[C@@H](O)CN2CCC(C(O)(c3ccccc3)c3ccccc3)CC2)ccc1Br,-1,/,-2,/,0,-1,/,/
C[C@H](O)[C@@H]1C(=O)N2CCc3c([nH]c4ccccc34)[C@@H]2C[C@@H]1N(C)Cc1ccc(Cl)cc1,6.2*,0,3,-2,1,-1,1,0
O=C(Cc1ccc([N+](=O)[O-])cc1)Nc1cccc(C(=O)N2CCCCC2)c1,-1,-1,-3,-1,-2,-1,/,/
N#Cc1c(NC(=O)c2ccco2)sc2c1CCC2,9.4*,0,11*,3,3,-1,9.1*,3.7*
CCCCCCCCN1CCS(=O)(=O)N(Cc2ccc(F)cc2)C(C(=O)OC)C1 (stereo unspecified),-1,/,1,/,-2,-2,/,/
COC(=O)Nc1nc2ccc(C(=O)c3cccs3)cc2[nH]1,8.7*,0,-1,1,-1,0,49*,-4
COc1ccc(C(=O)Cn2c(C(=O)/C=C/c3ccccc3)nc3ccccc32)cc1,0,-1,-1,-4,-1,-1,/,/
CCOc1ccc(S(=O)(=O)Nc2ccc(C(=O)NCC3(N4CCCCC4)CCCCC3)cc2)cc1,8.7*,2,1,-1,1,-1,8.3*,4.9*
COC(=O)c1ccc(NC(=O)C(=O)c2cccn2C)cc1,6.9*,-3,18*,2,5,0,15*,7.3*
CC(C)(C)c1ccc(C(=O)Nc2nnc(SCC(=O)NCC3CCCO3)s2)cc1 (stereo unspecified),11*,-1,10,2,5,0,8.9*,6.1*
COc1ccc(N2CCN(C(=O)[C@H](C)NC(=O)c3ccccc3Cl)CC2)cc1,0,2,-1,1,-3,-1,/,/
CN(N=O)c1ccc(C=C2C=Cc3ccccc32)cc1,6.3*,5.0*,11*,3,7.4*,1.0*,12*,6.8*
COc1ccc(Cl)cc1S(=O)(=O)N1CCCc2ccccc21,0,1,0,2,-1,0,/,/
Cc1cccn2c(=O)c(C(=O)NC3CCCCC3)c(O)nc12,0,0,0,-2,-1,-1,/,/
O=C1SC(SC(=Nc2ccccc2)Nc2ccccc2)C(=O)N1c1ccccc1 (stereo unspecified),5.9*,3,13*,5,3,0,2,1
SMILES,DAX1 inh-1,DAX1 inh-2,hgDAF-12 ag,FXN GAA850 act,hcDAF12 agonist,ssDAF-12 act,DAX1 conf,SF1 AF2mut Luc
O=C(C[C@H]1CC[C@@H]2[C@H](COC[C@@H](O)CN2Cc2cccc(F)c2)O1)NCC1CCCCC1,-2,/,-1,/,1,-1,/,/
Cc1ccc2nc(-c3ccc(Cl)cc3)c(Cc3ccccc3C(F)(F)F)n2c1,7.7*,/,12*,/,2,-1,3.7*,3.7*
COc1cccc(CNC(=O)CCNC(=O)c2ccco2)c1,0,2,0,-1,0,-1,/,/
O=C1CN(C(=O)/C=C/c2cc(Br)ccc2F)CCN1,0,-1,-2,-1,0,-1,/,/
COCCCNc1ccn2nc(-c3ccccc3)cc2n1,6.5*,/,10,-4,6.3*,1.0*,15*,5.0*
FC(F)(F)c1cccc(NC(=S)NCC2COc3ccccc3O2)c1 (stereo unspecified),0,0,2,1,-1,-1,/,/
COc1ccc(C=C2CCc3ccccc3C2=O)cc1,6.6*,/,2,/,3,0,7.2*,-6
Cc1ccc(C2=NNC(c3cccc(F)c3)S2)cc1 (stereo unspecified),9.5*,-2,17*,1,14*,1.6*,11*,5.2*
Fc1c(-c2ccc3ncnc(NCc4cccs4)c3c2)ccc2c1OCO2,/,/,-1,/,-1,-1,/,/
COc1ccc(/C(C)=N/Nc2nccnc2Cl)cc1,5.6*,-1,8,5,2,1,4.2*,3
